# Results taken from the supplement of paper PMC6555819.
# System: PPARa:RXRa (NR concentration 270 nM, RXRa partner concentration 90 nM)
# Test: PBM binding z-score (relative to random genomic background probes); higher = stronger binding; sequences stand for … in GC…GCGATTGACAGCGTAGAATGAAGG
# Procedure: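 Protein-binding microarray (Agilent 4x180K custom design, double-stranded 60-nt probes: 5' GC cap, 34-nt variable region, 24-nt constant primer region; full probe sequence given). Purified or IVT nuclear receptor:RXRα heterodimers (3:1 NR:RXRα, mostly 270:90 nM) or homodimers were incubated for 1 h in PBS with 2% milk and no ligand, then detected with Alexa488 antibodies. Fluorescence from o1-orientation probes (~5 replicates averaged) was converted to z-scores against 500 random hg19 background probes. Variable regions are seed direct-repeat (DR0–DR5) sites, all their single-nucleotide variants and half-site ablations.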
row,Sequence,PBM binding z-score
1,TCGAGTAGGTCACGGGGGCATTCAGGGATGAAGA,6.09
2,TCTCGGAGGAAACGAAAGGTCAGAGCTCGACATC,3.66
3,AATACAGGGTCATCGTACGCCAGAGTACGCACAG,5.99
4,ATTTGTAGGTTACATCCGGGTCATTCAGGCTATG,4.12
5,CGAACAAGGTCATCCAGGACAGTGAATACATTGA,5.9
6,CCTACGGGGCCACGAAAGGTCATTGATTCAGTGA,4.69
7,CCTACTGGGCCAAAAAGGTCATTGATGCCGATAA,4.51
8,CAAACTAGGTCACAAAAGGTCAAAGTCGAATGAC,6.35
9,AGTCAAAGTTCATCTAGGTAACATAAGATATGCT,5.11
10,CCTACTGGGCCAAAGGTGATTGATTCCAATGCTC,4.5
11,CGTCAAAGATCAAGGTAACGTAACAGAAAGCAGC,0.962
12,AATACAAGGTCATCGTAGGCCAGAGTACGCACAG,5.75
13,CGTCAAAGTCCAAGGTAACGTAACAGAAAGCAGC,0.351
14,ACTCGGATGACAAAGGTCAGAGCTACGCCAGTGA,4.38
15,TAGCCTAGGTCGTTCAGGGGCCAGTATAGAAAGC,0.74
16,CGTCCAAGGTTAAGGTCAGTGAAAGAGACTCGAA,3.78
17,TCTGCTAGGTCAACGATGGTCAGTTAATCTGCTA,3.04
18,CCTACTGGGCCATTCAGAGGTCAATGATCATATG,3.87
19,CCTACTGGGCCTAAGGTCATTGATTCCAATGCTC,4.53
20,TCTAGTTGGTCAAAGGTCACGCACTCGAAATGCG,6.76

row,Sequence,PBM binding z-score
1,ACTCGGTGGACAAAGGTCAGAGCTACGCCAGTGA,4.25
2,CCTTACGGGTCACTGACAGGTTATAGCGTTTGGA,5.13
3,CCGACGGGGGCAAAGGTTACCATACTCAGTACGA,6.41
4,CCTCGGAGGACAGAAGGTCAAAGCTGTCCGCTTT,3.67
5,AGAATGAGGTCATACGTAGATCAGGGAAGAAAGT,6.29
6,TAGCCTAGGTCATGCGGGCCAATATAGTGTCGGC,3.53
7,ATCGAAAGGTCGACGAGGTGAGTAAACACCGTTT,4.51
8,TAGCCTAAGTCATGCGGGCCAGTATAGTGTCGGC,-0.167
9,CCTTACGGGTCACGTGGTTATAGCACGACGAGCG,5.88
10,ACTTACGGGTCTACGAGGTTATAGCACGCGTATA,1.2
11,AGTCAAACTTCAGGACGAGGTAACGTAAAGCACG,0.0838
12,TCTAGTTGGTCACGGAGGTCACAAACGACGGGTA,3.87
13,AGAATGAGGTTACCAAAGGTCAGGGAAACGCTTG,5.55
14,AGCGAAAGGTCGAGGTGAGTATAGAGAAAGGGAA,4.51
15,GCATATAGGTAATACAAGGTCAAAGTCCGATTGT,4.21
16,CGTCCAAGGTCATAGAGGTCAGTGAATGCCGAGT,5.85
17,CGTTCAAGGTCAAAGGTCAGTGAAGAGATGACGG,7.05
18,ATCGAAAGGTCTAAGGTGAGTATACCCACCCGAA,1.52
19,CCTAGTTGGTCAAGGTCACATACGCTATAGGTAC,4
20,CCTCGGAGGACAACAGGAGGTCATAGCTGCCAGA,3.13
